Source: publication PMC4336329 (PLoS ONE, 2015)
Screen size: about 310,000 compounds; about 14,000 (4.5%) showed an effect of 50% or more. The effect is printed as a negative number. The full list was thinned out, with strong results kept by preference.

What follows are compounds tested against human ether-à-go-go-related gene (hERG) potassium channel (human, UniProt Q12809) (assay: primary screen, population patch clamp on CHO cells stably expressing hERG; higher = less effect of the substance).
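Also: peak tail current of the secondary pulse compared with the same well before compound.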

human ether-à-go-go-related gene (hERG) potassium channel, sequence (Q12809 whole entry, looked up): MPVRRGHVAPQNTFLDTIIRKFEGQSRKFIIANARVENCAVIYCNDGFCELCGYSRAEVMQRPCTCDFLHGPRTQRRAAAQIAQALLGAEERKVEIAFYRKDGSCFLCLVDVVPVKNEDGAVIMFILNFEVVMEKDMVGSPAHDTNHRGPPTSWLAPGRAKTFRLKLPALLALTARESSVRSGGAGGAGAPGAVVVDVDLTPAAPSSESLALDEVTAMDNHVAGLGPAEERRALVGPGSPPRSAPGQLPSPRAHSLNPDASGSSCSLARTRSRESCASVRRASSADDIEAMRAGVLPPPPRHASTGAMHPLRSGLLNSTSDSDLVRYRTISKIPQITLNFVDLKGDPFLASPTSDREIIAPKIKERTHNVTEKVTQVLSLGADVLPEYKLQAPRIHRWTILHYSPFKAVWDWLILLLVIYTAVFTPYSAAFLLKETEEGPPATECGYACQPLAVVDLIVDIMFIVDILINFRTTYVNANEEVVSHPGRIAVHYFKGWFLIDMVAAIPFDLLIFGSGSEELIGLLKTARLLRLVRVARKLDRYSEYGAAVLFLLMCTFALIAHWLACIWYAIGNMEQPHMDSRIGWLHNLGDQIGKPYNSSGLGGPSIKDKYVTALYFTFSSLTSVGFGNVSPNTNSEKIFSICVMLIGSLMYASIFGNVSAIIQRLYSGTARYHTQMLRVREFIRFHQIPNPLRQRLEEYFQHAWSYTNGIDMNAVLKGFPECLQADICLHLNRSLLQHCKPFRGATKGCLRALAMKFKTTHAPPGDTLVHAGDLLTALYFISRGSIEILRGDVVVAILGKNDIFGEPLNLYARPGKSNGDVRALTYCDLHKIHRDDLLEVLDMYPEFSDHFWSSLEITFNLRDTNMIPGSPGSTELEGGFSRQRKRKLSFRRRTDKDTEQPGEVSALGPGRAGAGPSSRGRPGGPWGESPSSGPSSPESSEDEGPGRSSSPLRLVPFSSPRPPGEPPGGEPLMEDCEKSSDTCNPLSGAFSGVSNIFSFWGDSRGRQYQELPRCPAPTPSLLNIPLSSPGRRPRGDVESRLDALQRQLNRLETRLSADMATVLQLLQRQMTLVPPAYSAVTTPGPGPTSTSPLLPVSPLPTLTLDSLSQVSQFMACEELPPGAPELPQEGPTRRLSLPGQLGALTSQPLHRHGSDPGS

Going from `CCc1ccc(OCC(=O)Nc2nnc(-c3ccco3)s2)cc1` to `COc1ccc(NC(=O)NNC(=O)COc2ccc3cc(Br)ccc3c2)c(OC)c1`, the “hERG current change (%, negative = inhibition) at 10uM” value rises from 11.5% to 19.2%.

First: CC(C)N1C(=O)S/C(=C/c2cccnc2)C1=O
Second: O=C1c2ccccc2C(=O)N1CCc1nn[nH]n1
The “hERG current change (%, negative = inhibition) at 10uM” value of the first is lower: 8.88% for the first, 17% for the second.

Compared with `CCOC(=O)c1c(NC(=O)c2cccs2)sc(C)c1CC`, `CCOC(=O)c1[nH]c2ccc(OC)cc2c1NC(=O)c1nonc1C` is higher in “hERG current change (%, negative = inhibition) at 10uM” value: 2.45% for the first, 6.27% for the second.

Compared with `CCOC(=O)C1=C(C)OC(N)=C(C#N)C1c1cc(OC)c2c(c1)OCO2` (stereo not drawn), `CCOc1ccc2c(c1)sc1nc(C(=O)OC)cc(=O)n12` is higher in “hERG current change (%, negative = inhibition) at 10uM” value: -20.6% for the first, -12.9% for the second.

Compared with `CCOc1cc(N2CCOCC2)c(OCC)cc1NC(=O)CSc1ccccc1C(=O)O`, `CCOc1cccc2cc(-c3csc(NC(=O)CCC(=O)NCCCN4CCC(C)CC4)n3)c(=O)oc12` is lower in “hERG current change (%, negative = inhibition) at 10uM” value: 5.72% for the first, -44.6% for the second.

Going from `CCOC(=O)c1ccc(N(CC(=O)NCC2CCCO2)C(=O)CCC(=O)Nc2cc(C)on2)cc1` (stereo not drawn) to `CCOc1cccc2cc(-c3csc(NC(=O)CCC(=O)NCCN4CCCCC4C)n3)c(=O)oc12` (stereo not drawn), the “hERG current change (%, negative = inhibition) at 10uM” value falls from 9.99% to -34.9%.

Compared with `COc1cc(NC(=S)NCCc2c[nH]c3ccccc23)c(OC)cc1Cl`, `COc1ccc(NC(=O)NNC(=O)c2ccc(Cl)cc2Cl)cc1OC` is higher in “hERG current change (%, negative = inhibition) at 10uM” value: 10.1% for the first, 13% for the second.

First: Cc1ccc(S(=O)(=O)N(CC(O)CN2CCCCC2)c2ccccc2)cc1.Cl (stereo not drawn)
Second: Cl.O=S(=O)(c1ccccc1)N(CC(O)CN1CCCCC1)c1ccccc1 (stereo not drawn)
The “hERG current change (%, negative = inhibition) at 10uM” value of the first is lower: -67.9% for the first, -53.2% for the second.

Going from `O=S(=O)(c1ccccc1)N(CC(O)CN1CCOCC1)c1ccccc1` (stereo not drawn) to `O=S(=O)(c1ccccc1)N(CC(O)CN1CCCC1)c1ccccc1` (stereo not drawn), the “hERG current change (%, negative = inhibition) at 10uM” value falls from 18.6% to -19%.

Going from `COc1ccccc1N(CC(O)CN1CCCCC1)S(=O)(=O)c1ccc(C)cc1` (stereo not drawn) to `COc1ccccc1C(=O)C1CCCN(C(=O)c2cccc(Cn3cccn3)c2)C1` (stereo not drawn), the “hERG current change (%, negative = inhibition) at 10uM” value rises from -29.7% to -13%.

Going from `CCN1CCN(Cc2nc3c(c(=O)[nH]c(=O)n3C)n2Cc2ccccc2Cl)CC1` to `Cc1ccc(Cl)cc1N1CCN(C(=O)c2cc3c(=O)[nH]c4ccccc4c3n2C)CC1`, the “hERG current change (%, negative = inhibition) at 10uM” value falls from 14.8% to 8.91%.

First: CCOC(=O)C1CCN(c2ncnc3c2cnn3-c2ccc(OC)cc2)CC1
Second: CCOC(=O)C1(Cc2ccc(OC)cc2)CCN(C(=O)CCN2CCCC2=O)CC1
The “hERG current change (%, negative = inhibition) at 10uM” value of the first is lower: -16.2% for the first, -3.22% for the second.

First: O=C(O)CC(c1cccc(C(F)(F)F)c1)N1CCS(=O)(=O)CC1 (stereo not drawn)
Second: CCCCNC(=O)C1CC(c2ccc(C(F)(F)F)cc2)=NO1 (stereo not drawn)
The “hERG current change (%, negative = inhibition) at 10uM” value of the first is lower: 2.42% for the first, 3.73% for the second.

Compared with `CCCCCCn1cnc2c(oc3nc4c(cc32)CCCC4)c1=O`, `CCCCn1cnc2c(oc3nc4c(cc32)CCCC4)c1=O` is lower in “hERG current change (%, negative = inhibition) at 10uM” value: 5.16% for the first, -55.5% for the second.

Compared with `CC(C)CCn1cnc2c(oc3nc4c(cc32)CCCC4)c1=O`, `Cc1nn(C(C)C)c(C)c1[C@@H]1C[C@H]2CN(Cc3cccc(Cl)c3)C(=O)[C@]23CCCN13` is lower in “hERG current change (%, negative = inhibition) at 10uM” value: -16.6% for the first, -29.2% for the second.

Compared with `Cc1ccc(NC(=O)Cc2ccccc2Cl)cc1S(=O)(=O)N(C)C`, `Cc1ccnc(NC(=O)c2cccc(S(=O)(=O)N3CCCc4ccccc43)c2)c1` is lower in “hERG current change (%, negative = inhibition) at 10uM” value: 0.299% for the first, -1.95% for the second.

First: CCOC(=O)C1(CCc2ccccc2)CCN(C(=O)CCn2cncn2)CC1
Second: CCOC(=O)C1(CCCc2ccccc2)CCN(C(=O)CCn2cncn2)CC1
The “hERG current change (%, negative = inhibition) at 10uM” value of the first is lower: -63.2% for the first, -56.4% for the second.

Going from `CCOC(=O)C1(CCCc2ccccc2)CCN(C(=O)CCCn2cncn2)CC1` to `CCOC(=O)C1(CCCc2ccccc2)CCN(C(=O)CCn2cnnn2)CC1`, the “hERG current change (%, negative = inhibition) at 10uM” value falls from -44.1% to -56.6%.

Going from `CCOC(=O)C1(CCCc2ccccc2)CCN(C(=O)CN2CCOC2=O)CC1` to `CCOC(=O)C1(CCCc2ccccc2)CCN(C(=O)CN2C(=O)CSC2=O)CC1`, the “hERG current change (%, negative = inhibition) at 10uM” value falls from 6.35% to -4.63%.

First: CCOC(=O)C1(CCCc2ccccc2)CCN(C(=O)CCN2CCCCC2=O)CC1
Second: CCOC(=O)C1(CCc2ccccc2)CCN(C(=O)CCn2cnnn2)CC1
The “hERG current change (%, negative = inhibition) at 10uM” value of the first is lower: -62.8% for the first, -43.2% for the second.

Going from `CCOC(=O)C1(Cc2ccccc2Cl)CCN(C(=O)c2cnccn2)CC1` to `CCOC(=O)C1(Cc2ccccc2Cl)CCN(C(=O)CCn2ccnc2C)CC1`, the “hERG current change (%, negative = inhibition) at 10uM” value falls from -20.2% to -52.6%.

Going from `CCOC(=O)C1(CCCc2ccccc2)CCN(C(=O)C(C)n2cncn2)CC1` (stereo not drawn) to `CCOC(=O)C1(CCc2ccccc2)CCN(C(=O)C(C)n2cncn2)CC1` (stereo not drawn), the “hERG current change (%, negative = inhibition) at 10uM” value rises from -29% to -14.3%.

Going from `CCOC(=O)C1(Cc2ccccc2Cl)CCN(C(=O)CN2CCOC2=O)CC1` to `Cc1c(C(=O)N2CCC3(CC2)OCCO3)sc2ncnc(N3CCc4ccccc4C3)c12`, the “hERG current change (%, negative = inhibition) at 10uM” value falls from 8.88% to -33.7%.

Going from `CN(C)c1nc(N)c([N+](=O)[O-])c(NCC2CCCO2)n1` (stereo not drawn) to `COc1cccc2cc(-c3csc(NC(=O)CCC(=O)NCCCN4CCC(C)CC4)n3)c(=O)oc12`, the “hERG current change (%, negative = inhibition) at 10uM” value falls from 7.07% to -51.9%.

Compared with `O=C(O)CCCNC(=O)/C=C/c1ccco1`, `O=Cc1cn(CCC(=O)O)nc1-c1cc2ccccc2o1` is lower in “hERG current change (%, negative = inhibition) at 10uM” value: 12.5% for the first, -5.41% for the second.

Compared with `CC(=O)Nc1sc(-c2ccccc2)nc1-c1ccccc1`, `O=C(CSc1nncn1-c1ccccc1)Nc1ccccc1` is lower in “hERG current change (%, negative = inhibition) at 10uM” value: 14% for the first, -0.536% for the second.

Going from `Cc1cc(-c2nnc(CCC(=O)NCc3ccc(F)c(F)c3)o2)no1` to `N#CCCn1cc(C(=O)O)c(-c2cc3ccccc3o2)n1`, the “hERG current change (%, negative = inhibition) at 10uM” value rises from 2.95% to 24.6%.

Compared with `CN(C(=O)CC1C(=O)NCCN1Cc1c(F)cccc1Cl)C1CCOCC1` (stereo not drawn), `Cn1cc(CN2CCC(C(=O)N3CCCC3)CC2)c(-c2ccccc2F)n1` is lower in “hERG current change (%, negative = inhibition) at 10uM” value: 17.9% for the first, -4.8% for the second.

Going from `Cc1ccc(S(=O)(=O)N2CC(=O)NC(=O)C2)cc1` to `CC1(C)CC(=O)C(Sc2ccccc2[N+](=O)[O-])=C(O)C1`, the “hERG current change (%, negative = inhibition) at 10uM” value falls from 6.07% to 4.99%.

First: O=C(C#Cc1ccccc1)Nc1ccc(F)cc1
Second: N#Cc1c(Oc2ccc3ccccc3c2)sc(C(=O)c2ccccc2)c1N
The “hERG current change (%, negative = inhibition) at 10uM” value of the first is lower: 10.1% for the first, 11.1% for the second.

Going from `C[C@@H](NC(=O)c1nc[nH]c1C(=O)NCc1ccc(CNC(=O)OC(C)(C)C)cc1)c1ccccc1` to `O=C(CNC(=O)c1cccc(Br)c1)NCCc1nc2ccccc2[nH]1`, the “hERG current change (%, negative = inhibition) at 10uM” value falls from 6.47% to 5.59%.

Going from `C[C@]12CS(=O)(=O)C[C@H]1SC(=S)N2c1ccccc1` to `COCCNC(=O)CSc1ncnc2sc(-c3ccccc3)cc12`, the “hERG current change (%, negative = inhibition) at 10uM” value rises from -0.916% to 2.83%.

First: Cn1c(C(=O)N2CCN(c3ccc(Cl)cc3)CC2)cc2c(=O)[nH]c3ccccc3c21
Second: Cc1cccc(N2CCN(C(=O)c3cc4c(=O)[nH]c5ccccc5c4n3C)CC2)c1C
The “hERG current change (%, negative = inhibition) at 10uM” value of the first is lower: -114% for the first, 14.6% for the second.

Going from `OCCNc1nc2ccccc2[nH]1` to `Cc1cc(C)c(OCCCCCNCCO)c(C)c1`, the “hERG current change (%, negative = inhibition) at 10uM” value falls from 12.8% to -5.77%.

Going from `CCCCN(CCCC)CCCNC(=O)C1CC(c2cc(C(F)(F)F)cc(C(F)(F)F)c2)=NO1` (stereo not drawn) to `CCCCN(CCCC)CCCNC(=O)C1CC(c2ccc(C(F)(F)F)cc2)=NO1` (stereo not drawn), the “hERG current change (%, negative = inhibition) at 10uM” value falls from 3.86% to -72.3%.

First: COCCCN1C(=O)c2ccc(C(=O)OCC(=O)N(C)c3ccccc3)cc2C1=O
Second: COc1ccc(C(=O)C2CCCN(C(=O)c3cccc(Cn4cccn4)c3)C2)cc1F (stereo not drawn)
The “hERG current change (%, negative = inhibition) at 10uM” value of the first is higher: 2.63% for the first, -14.5% for the second.

Going from `COc1ccc(CN2CCCC(C(=O)c3ccc(Cl)cc3)C2)cc1Cn1cccn1` (stereo not drawn) to `COc1ccc(CN2CCCC(C(=O)c3ccc(SC)cc3)C2)cc1Cn1cccn1` (stereo not drawn), the “hERG current change (%, negative = inhibition) at 10uM” value rises from -83.9% to -80.3%.

Compared with `COc1ccc(CN2CCCC(C(=O)c3cccc(OC(C)C)c3)C2)cc1Cn1cccn1` (stereo not drawn), `OC1CCCN(Cc2cn(Cc3ccccc3)nc2-c2cc3ccccc3o2)C1` (stereo not drawn) is higher in “hERG current change (%, negative = inhibition) at 10uM” value: -69.9% for the first, -44.7% for the second.

Going from `CC(C)(C)C1CCc2c(C(=O)NNC(=O)/C=C/C(=O)O)csc2C1` (stereo not drawn) to `COCc1ccc([C@@H]2C[C@H]3CN(Cc4cccnc4)C(=O)[C@]34CCCN24)o1`, the “hERG current change (%, negative = inhibition) at 10uM” value falls from 10.3% to -3.38%.

Compared with `Cn1cc(CN2CCC(C(O)CCc3ccccc3)CC2)c(-c2ccccc2F)n1` (stereo not drawn), `CCC(O)C1CCN(Cc2cn(Cc3ccccc3)nc2-c2cc3ccccc3o2)CC1` (stereo not drawn) is higher in “hERG current change (%, negative = inhibition) at 10uM” value: -71.3% for the first, -65.1% for the second.

Compared with `OC1CCN(Cc2cn(Cc3ccccc3)nc2-c2cc3ccccc3o2)CC1`, `OCC1CCN(Cc2cn(Cc3ccccc3)nc2-c2cc3ccccc3o2)CC1` is lower in “hERG current change (%, negative = inhibition) at 10uM” value: -50.7% for the first, -67% for the second.

Compared with `Cn1cc(CN2CCC(C(=O)N3CCCCC3)CC2)c(-c2ccccc2F)n1`, `OCC1CCCN(Cc2cn(Cc3ccccc3)nc2-c2cc3ccccc3o2)C1` (stereo not drawn) is lower in “hERG current change (%, negative = inhibition) at 10uM” value: 4.1% for the first, -41.9% for the second.

Compared with `O=C1CSC(c2cn(-c3ccccc3)nc2-c2cc3ccccc3o2)N1Cc1ccccc1` (stereo not drawn), `O=C1N(Cc2cccc(Cl)c2)C[C@@H]2C[C@@H](c3ccc4nonc4c3)N3CCC[C@@]123` is lower in “hERG current change (%, negative = inhibition) at 10uM” value: -6.82% for the first, -55.1% for the second.

Compared with `Brc1cccc(OCCCCn2cncn2)c1`, `O=C1N(Cc2cccnc2)C[C@@H]2C[C@@H](c3ccc4nsnc4c3)N3CCC[C@@]123` is lower in “hERG current change (%, negative = inhibition) at 10uM” value: 11.2% for the first, -11.3% for the second.

First: Cc1ccc([C@@H]2C[C@H]3CN(Cc4cccc(Cl)c4)C(=O)[C@]34CCCN24)o1
Second: O=C1N(Cc2cccnc2)C[C@@H]2C[C@@H](c3ccc4nonc4c3)N3CCC[C@@]123
The “hERG current change (%, negative = inhibition) at 10uM” value of the first is higher: -34.3% for the first, -59.1% for the second.
